Laboratory results: PubChem BioAssay AID1159580 (chemical genetic matrix, 2015)
Where “and” joins values, the source holds several entries; their conditions need not be identical. Identical values can stand only once. Screen size: about 5,500 compounds; about 2,000 (36%) were called active. Inconclusive results (about 18%) are left out. Rule as the data show it: active = normalized growth mostly below about 0.91 (no sharp cut-off); inconclusive = no clear call, values can overlap the other calls; inactive = mostly above about 0.92. This is one part of the list.

Test: chemical genetic growth profiling, strain panel (AID 1159580);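 also: tested at 20 µM; growth read once vehicle control cultures reached saturation at 30 °C; 1 = growth at the plate median or of vehicle wells; lower values mean less growth of the strain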
Settings: S. cerevisiae deletion strains, growth OD

Measured: normalized growth

COc1ccc2c3c([nH]c2c1)C(C)=NCC3
inactive: locus YAL013W, strain DEP1, stronger effect = lower value 1.01 | locus YAL021C, strain ccr4, stronger effect = lower value 0.997 | locus YAL026C, strain drs2, stronger effect = lower value 1.02 | locus YAL030W, strain snc1, stronger effect = lower value 1.01 | locus YBL061C, strain skt5, stronger effect = lower value 1.01 | locus YBR009C, strain hhf1, stronger effect = lower value 0.989 | locus YBR021W, strain FUR4, stronger effect = lower value 1.01 | locus YBR023C, strain chs3, stronger effect = lower value 0.999 | locus YBR171W, strain sec66, stronger effect = lower value 1.01 | locus YBR229C, strain ROT2, stronger effect = lower value 1 | locus YBR231C, strain swc5, stronger effect = lower value 0.997 | locus YBR279W, strain paf1, stronger effect = lower value 1.01 | locus YCL016C, strain dcc1, stronger effect = lower value 1 | locus YCL029C, strain bik1, stronger effect = lower value 0.984 | locus YCL069W, strain vba3, stronger effect = lower value 1.01 | locus YCR088W, strain abp1, stronger effect = lower value 1.01 | locus YDL005C, strain med2, stronger effect = lower value 0.99 | locus YDL035C, strain GPR1, stronger effect = lower value 1.02 | locus YDL040C, strain nat1, stronger effect = lower value 0.986 | locus YDL074C, strain BRE1, stronger effect = lower value 1 | locus YDL101C, strain DUN1, stronger effect = lower value 1.01 | locus YDL134C, strain PPH21, stronger effect = lower value 1 | locus YDL185W, strain tfp1, stronger effect = lower value 0.975 | locus YDL192W, strain arf1, stronger effect = lower value 0.993 | locus YDR001C, strain nth1, stronger effect = lower value 1.02 | locus YDR069C, strain doa4, stronger effect = lower value 0.992 | locus YDR101C, strain arx1, stronger effect = lower value 0.986 | locus YDR137W, strain rgp1, stronger effect = lower value 1.01 | locus YDR150W, strain NUM1, stronger effect = lower value 1.01 | locus YDR159W, strain sac3, stronger effect = lower value 1 | locus YDR162C, strain NBP2, stronger effect = lower value 1 | locus YDR195W, strain ref2 0.954 | locus YDR297W, strain sur2, stronger effect = lower value 0.991 | locus YDR318W, strain mcm21, stronger effect = lower value 0.983 | locus YDR334W, strain swr1, stronger effect = lower value 1.01 | locus YDR335W, strain msn5, stronger effect = lower value 1.01 | locus YDR388W, stronger effect = lower value 0.983 | locus YDR392W, strain spt3, stronger effect = lower value 1.01 | locus YDR502C, strain sam2, stronger effect = lower value 0.989 | locus YEL003W, strain gim4, stronger effect = lower value 1 | locus YEL037C, strain rad23, stronger effect = lower value 1 | locus YEL061C, strain CIN8 (second series), stronger effect = lower value 1.03 | locus YEL061C, strain CIN8, stronger effect = lower value 1.01 | locus YER015W, strain faa2, stronger effect = lower value 0.988 | locus YER016W, strain bim1, stronger effect = lower value 1 | locus YER110C, stronger effect = lower value 0.981 | locus YER111C, strain swi4, stronger effect = lower value 0.993 | locus YER155C, strain BEM2 (second series), stronger effect = lower value 0.98 | locus YER155C, strain BEM2, stronger effect = lower value 1.01 | locus YER167W, strain BCK2, stronger effect = lower value 1.01 | locus YFR010W, strain ubp6, stronger effect = lower value 0.999 | locus YGL078C, strain dbp3, stronger effect = lower value 0.987 | locus YGL086W, strain mad1, stronger effect = lower value 0.991 | locus YGL167C, strain pmr1, stronger effect = lower value 0.993 | locus YGL173C, strain kem1, stronger effect = lower value 0.984 | locus YGL227W, strain vid30, stronger effect = lower value 1 | locus YGL240W, strain doc1, stronger effect = lower value 1.01 | locus YGL248W, strain PDE1, stronger effect = lower value 1 | locus YGL253W, strain hxk2, stronger effect = lower value 1.03 | locus YGR078C, strain PAC10, stronger effect = lower value 1 | locus YGR135W, strain pre9, stronger effect = lower value 0.988 | locus YGR229C, strain SMI1, stronger effect = lower value 1.03 | locus YGR252W, strain gcn5, stronger effect = lower value 0.963 | locus YHR013C, strain ard1, stronger effect = lower value 0.948 | locus YHR027C, strain rpn1, stronger effect = lower value 1.01 | locus YHR030C, strain SLT2, stronger effect = lower value 1.01 and 0.978 | locus YHR079C, strain IRE1 (second series), stronger effect = lower value 0.992 | locus YHR079C, strain IRE1, stronger effect = lower value 1 | locus YHR094C, strain hxt1, stronger effect = lower value 0.991 | locus YHR129C, strain ARP1, stronger effect = lower value 0.999 | locus YHR142W, strain chs7, stronger effect = lower value 1.01 | locus YHR200W, strain rpn10, stronger effect = lower value 0.982 | locus YIL066C, strain RNR3, stronger effect = lower value 1.01 | locus YIL073C, strain SPO22, stronger effect = lower value 1.03 | locus YIL125W, strain kgd1, stronger effect = lower value 0.988 | locus YIR030C, strain dcg1, stronger effect = lower value 0.988 | locus YJL092W, strain hpr5, stronger effect = lower value 1.02 | locus YJL095W, strain BCK1 (second series), stronger effect = lower value 1 | locus YJL095W, strain BCK1, stronger effect = lower value 1.02 and 0.991 | locus YJL115W, strain asf1, stronger effect = lower value 0.994 | locus YJL129C, strain trk1, stronger effect = lower value 1.02 | locus YJL134W, strain LCB3, stronger effect = lower value 1 | locus YJL154C, strain vps35, stronger effect = lower value 1 | locus YJL164C, strain tpk1, stronger effect = lower value 1 | locus YJL166W, strain qcr8, stronger effect = lower value 1 | locus YJL168C, strain set2, stronger effect = lower value 0.986 | locus YJL187C, strain SWE1 (second series), stronger effect = lower value 1.01 | locus YJL187C, strain SWE1, stronger effect = lower value 0.993 | locus YJR043C, strain POL32, stronger effect = lower value 0.982 | locus YJR066W, strain TOR1, stronger effect = lower value 0.929 | locus YJR075W, strain HOC1, stronger effect = lower value 1.01
